According to PubChem BioAssay (EPA / NIEHS):
Active and inactive are the calls of the source. The calls were made as follows: active = hit-call score of the fitted dose curve at least 0.9, where 1 is the maximum; inactive = score below 0.9.

Experiments:
Conditions in all cases: mRNA level, 48 h; actives raise or lower the signal
[1] = read-out: Cytochrome P450 (CYP2B6), CYP2B6 (gene 1555); assay: LTEA_HepaRG_CYP2B6: Life Technologies and Expression Analysis (LTEA) Assay for Cytochrome P450 (CYP2B6) using HepaRG (AID 2283481)
Outline: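 HepaRG cells plated 48 h, switched to serum-free induction medium, then dosed 48 h (8 points, half-log from 100 uM, 0.5% DMSO). RNA isolated; CYP2B6 expression measured by qRT-PCR; gain or loss fitted relative to DMSO.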

[2] = read-out: Cytochrome P450 2C19 (Homo sapiens) (UniProt P33261); assay: LTEA_HepaRG_CYP2C19: Life Technologies and Expression Analysis (LTEA) Assay for CYP2C19 using HepaRG (AID 2283482)
Outline: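 Transcript levels of CYP2C19 were quantified by qRT-PCR after HepaRG cells were treated for 48 hours with test chemicals up to 100 uM (eight half-log concentrations, 0.5% DMSO vehicle). Gain or loss of signal was fitted relative to DMSO.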

CYP2C8 (gene 1558) = assay: LTEA_HepaRG_CYP2C8: Life Technologies and Expression Analysis (LTEA) Assay for CYP2C8 using HepaRG (AID 2283483)
Outline: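 Differentiated HepaRG cells in serum-free induction medium exposed 48 h in duplicate to 8 half-log concentrations from 100 uM in 0.5% DMSO. CYP2C8 mRNA by qRT-PCR normalized to ACTB, GAPDH, POLR2A; bidirectional fit versus DMSO.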

CYP2C9 (gene 1559) = assay: LTEA_HepaRG_CYP2C9: Life Technologies and Expression Analysis (LTEA) Assay for CYP2C9 using HepaRG (AID 2283484)
Outline: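 Differentiated human HepaRG cells in serum-free induction medium were exposed 48 h to chemicals in 8-point half-log series from 100 uM (0.5% DMSO), in duplicate. CYP2C9 mRNA was measured by qRT-PCR, normalized to ACTB/GAPDH/POLR2A, with bidirectional fitting versus DMSO.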

CYP2E1 (gene 1571) = assay: LTEA_HepaRG_CYP2E1: Life Technologies and Expression Analysis (LTEA) Assay for CYP2E1 using HepaRG (AID 2283485)
Outline: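 HepaRG cells, plated 48 h, then exposed 48 h in serum-free induction medium to eight half-log concentrations from 100 uM in 0.5% DMSO, duplicate. CYP2E1 mRNA by qRT-PCR, normalized to ACTB/GAPDH/POLR2A; bidirectional fit versus DMSO.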

CYP4A11 (gene 1579) = assay: LTEA_HepaRG_CYP4A11: Life Technologies and Expression Analysis (LTEA) Assay for CYP4A11 using HepaRG (AID 2283486)
Outline: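 HepaRG, 48 h chem exposure, 8 conc (100 uM top, half-log), 0.5% DMSO vehicle; qRT-PCR readout, housekeeping-gene normalized; bidirectional curve fit vs DMSO baseline.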

[3] = read-out: DNA damage-inducible transcript 3 (DDIT3), DDIT3 (gene 1649); assay: LTEA_HepaRG_DDIT3: Life Technologies and Expression Analysis (LTEA) Assay for DNA damage-inducible transcript 3 (DDIT3) using HepaRG (AID 2283488)
Outline: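 HepaRG cells, 48 h after plating, exposed 48 h in serum-free induction medium to 8 half-log concentrations up to 100 uM in 0.5% DMSO, in duplicate. DDIT3 mRNA measured by TaqMan qRT-PCR, normalized to ACTB, GAPDH and POLR2A. Fitted bidirectionally against DMSO.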

[4] = read-out: Pro-epidermal growth factor (Homo sapiens) (UniProt P01133); assay: LTEA_HepaRG_EGF: Life Technologies and Expression Analysis (LTEA) Assay for Epidermal growth factor (EGF) using HepaRG (AID 2283489)
Outline: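 HepaRG, 48 h dosing, 100 uM top, half-log x8, 0.5% DMSO. Readout: TaqMan qRT-PCR (Fluidigm array), housekeeping-normalized. Gain or loss of signal fit vs DMSO.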

[5] = read-out: Ezrin (EZR), EZR (gene 7430); assay: LTEA_HepaRG_EZR: Life Technologies and Expression Analysis (LTEA) Assay for Ezrin (EZR) using HepaRG (AID 2283491)
Outline: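 EZR transcript levels came from Fluidigm qRT-PCR and were normalized to three housekeeping genes after 48 h chemical exposure of HepaRG cells. Dosing used an 8-point half-log series with a 100 uM top concentration in 0.5% DMSO, tested in duplicate; both directions were fitted versus vehicle.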

[6] = read-out: Cytochrome P450 3A7 (Homo sapiens) (UniProt P24462); assay: LTEA_HepaRG_CYP3A7: Life Technologies and Expression Analysis (LTEA) Assay for CYP3A7 using HepaRG (AID 2283492)
Outline: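 Human HepaRG liver cells, 48 h post-plating, switched to serum-free induction medium and exposed in duplicate for 48 h. Dosing: 100 uM top, half-log dilutions, 8 points, 0.5% DMSO vehicle. Read-out: CYP3A7 mRNA, gain or loss fitted against DMSO baseline.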

CYP3A5 (gene 1577) = assay: LTEA_HepaRG_CYP3A5: Life Technologies and Expression Analysis (LTEA) Assay for CYP3A5 using HepaRG (AID 2283493)
Outline: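 HepaRG cells, plated 48 h then in serum-free induction medium, dosed in duplicate for 48 h with eight half-log concentrations up to 100 uM in 0.5% DMSO. Gene mRNA by Fluidigm TaqMan qRT-PCR, normalized to ACTB, GAPDH, POLR2A.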

[7] = read-out: Fatty Acid-Binding Protein 1 (FABP1), FABP1 (gene 2168); assay: LTEA_HepaRG_FABP1: Life Technologies and Expression Analysis (LTEA) Assay for Fatty Acid-Binding Protein 1 (FABP1) using HepaRG (AID 2283494)
Outline: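 Differentiated human HepaRG cells exposed 48 h in serum-free induction medium to eight half-log concentrations up to 100 uM (0.5% DMSO), duplicate. FABP1 mRNA by qRT-PCR, normalised to ACTB, GAPDH, POLR2A; bidirectional fitting against DMSO.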

[8] = read-out: Cytochrome P450 4A22 (Homo sapiens) (UniProt Q5TCH4); assay: LTEA_HepaRG_CYP4A22: Life Technologies and Expression Analysis (LTEA) Assay for Cytochrome P450 4A22 (CYP4A22) using HepaRG (AID 2283495)
Outline: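 Readout is CYP4A22 transcript induction or loss, quantified by qRT-PCR and normalized to ACTB, GAPDH and POLR2A. Human HepaRG cells receive test chemicals for 48 h at eight half-log concentrations from 100 uM in 0.5% DMSO.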

[9] = read-out: Cytochrome P450 7A1 (Homo sapiens) (UniProt P22680); assay: LTEA_HepaRG_CYP7A1: Life Technologies and Expression Analysis (LTEA) Assay for Cytochrome P450 7A1 (CYP7A1) using HepaRG (AID 2283496)
Outline: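 HepaRG cells plated 48 h, then switched to serum-free induction medium and exposed in duplicate for 48 h to 8-point half-log series from 100 uM in 0.5% DMSO. CYP7A1 mRNA by qRT-PCR (TaqMan), normalized to ACTB/GAPDH/POLR2A; bidirectional fit versus DMSO.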

[10] = read-out: Glutathione S-Transferase (GSTA2), GSTA2 (gene 2939); assay: LTEA_HepaRG_GSTA2: Life Technologies and Expression Analysis (LTEA) Assay for Glutathione S-Transferase (GSTA2) using HepaRG (AID 2283497)
Outline: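 Differentiated human HepaRG cells were exposed in duplicate for 48 h in serum-free induction medium, 8 points from 100 uM top in half-log steps, 0.5% DMSO. GSTA2 mRNA was measured by TaqMan qRT-PCR, normalized to ACTB, GAPDH and POLR2A; bidirectional fit versus DMSO.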

[11] = read-out: Glutamate-cysteine ligase catalytic (GCLC), GCLC (gene 2729); assay: LTEA_HepaRG_GCLC: Life Technologies and Expression Analysis (LTEA) Assay for Glutamate-cysteine ligase catalytic (GCLC) using HepaRG (AID 2283498)
Outline: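 Differentiated HepaRG cells exposed 48 h in serum-free induction medium, eight-point half-log series topping at 100 uM in 0.5% DMSO, duplicates. GCLC mRNA by qRT-PCR normalized to ACTB, GAPDH and POLR2A, fitted bidirectionally versus DMSO.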

[12] = read-out: growth arrest and DNA damage 45 (GADD45G), GADD45G (gene 10912); assay: LTEA_HepaRG_GADD45G: Life Technologies and Expression Analysis (LTEA) Assay for growth arrest and DNA damage 45 (GADD45G) using HepaRG (AID 2283499)
Outline: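 Gain or loss of GADD45G mRNA, quantified by TaqMan qRT-PCR against three housekeeping genes, is fitted in both directions relative to 0.5% DMSO. Human HepaRG cultures receive test chemical for 48 h at up to 100 uM.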

[13] = read-out: Glutamate-cysteine ligase regulatory (GCLM), GCLM (gene 2730); assay: LTEA_HepaRG_GCLM: Life Technologies and Expression Analysis (LTEA) Assay for Glutamate-cysteine ligase regulatory (GCLM) using HepaRG (AID 2283500)
Outline: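 Differentiated HepaRG cells exposed 48 h in serum-free induction medium to eight half-log concentrations up to 100 uM (0.5% DMSO). GCLM mRNA by TaqMan qRT-PCR, normalized to ACTB, GAPDH and POLR2A; bidirectional fit versus DMSO.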

[14] = read-out: Early growth response protein 1 (EGR1) transcription factor, EGR1 (gene 1958); assay: LTEA_HepaRG_EGR1: Life Technologies and Expression Analysis (LTEA) Assay for Early growth response protein 1 (EGR1) transcription factor using HepaRG (AID 2283490)
Outline: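 Differentiated HepaRG cells in serum-free induction medium exposed 48 hours, duplicate, to 8 half-log concentrations up to 100 uM in 0.5% DMSO. EGR1 mRNA measured by TaqMan qRT-PCR, normalized to ACTB, GAPDH, POLR2A; bidirectional fit versus DMSO.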

Measured: outcome

Chain of Cytochrome P450 2C19 (Homo sapiens) (P33261 whole entry, looked up): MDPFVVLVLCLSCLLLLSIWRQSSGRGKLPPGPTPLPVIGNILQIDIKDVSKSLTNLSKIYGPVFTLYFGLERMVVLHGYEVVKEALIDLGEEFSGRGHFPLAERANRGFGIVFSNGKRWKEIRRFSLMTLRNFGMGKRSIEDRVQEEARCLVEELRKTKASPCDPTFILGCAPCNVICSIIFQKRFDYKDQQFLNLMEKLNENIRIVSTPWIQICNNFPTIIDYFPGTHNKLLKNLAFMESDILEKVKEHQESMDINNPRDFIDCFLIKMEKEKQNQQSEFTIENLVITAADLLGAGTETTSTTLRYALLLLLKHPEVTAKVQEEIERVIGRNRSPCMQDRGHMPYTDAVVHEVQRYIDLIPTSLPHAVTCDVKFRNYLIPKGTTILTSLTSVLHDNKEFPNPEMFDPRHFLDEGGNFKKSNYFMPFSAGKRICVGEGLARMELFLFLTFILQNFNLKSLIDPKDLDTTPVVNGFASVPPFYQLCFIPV
Chain of Cytochrome P450 3A7 (Homo sapiens) (P24462 whole entry, looked up): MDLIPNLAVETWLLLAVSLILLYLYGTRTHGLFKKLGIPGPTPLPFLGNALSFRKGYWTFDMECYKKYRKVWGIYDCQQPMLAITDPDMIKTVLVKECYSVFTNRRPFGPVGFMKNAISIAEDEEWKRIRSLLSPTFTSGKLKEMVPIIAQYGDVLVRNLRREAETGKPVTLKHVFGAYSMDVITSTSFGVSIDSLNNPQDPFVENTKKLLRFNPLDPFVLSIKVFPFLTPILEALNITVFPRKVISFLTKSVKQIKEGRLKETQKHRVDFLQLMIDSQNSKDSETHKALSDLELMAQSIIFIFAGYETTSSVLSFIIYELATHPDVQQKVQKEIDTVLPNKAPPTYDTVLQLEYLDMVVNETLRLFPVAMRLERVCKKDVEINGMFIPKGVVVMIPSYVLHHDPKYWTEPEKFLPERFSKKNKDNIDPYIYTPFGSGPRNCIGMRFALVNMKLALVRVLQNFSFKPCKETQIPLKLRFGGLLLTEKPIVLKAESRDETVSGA

COS(C)(=O)=O
not listed: [14]
inactive: all other assays above

O=c1[nH]cnc2c1ncn2[C@H]1CC[C@@H](CO)O1
not listed: [14]
inactive: all other assays above

CNC(C)=O
not listed: CYP2C9 (gene 1559) | CYP4A11 (gene 1579)
inactive: all other assays above
